According to the supplement of paper PMC9135407:
Values joined by “and” are separate entries in the source; they are usually repeats but may differ in a detail not shown here. Identical values can stand only once. Counter-ions that a name gives are not always drawn. About 620 (11%) of roughly 5,800 compounds showed activity. The entries come from a sample that favours actives as a whole. Unmarked numbers belong to inactive results.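 The calls were made as follows: active = score above a cut-off or among the top three wells of a plate; in these data no inactive exceeds 0.85.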

System: primary human hepatic stellate cells (donor 1)
Test: scaled lipid accumulation score (0 = DMSO-like, 1 = nortriptyline-like); higher = stronger HSC inactivation (lipid re-accumulation), active = hit call of the paper
Details: 48 h
[1] = library stock concentration: 1 mM
[2] = library stock concentration: 10 mM
[3] = library stock concentration: 80 uM
[4] = library stock concentration: 400 uM
[5] = library stock concentration: 2 mM
[6] = library stock concentration: 3.33 mM
[7] = library stock concentration: 6.3 mM

CCCCCC(O)C=CC1C(O)CC(O)C1CC=CCCCC(=O)O (stereo not drawn) [8-epi-Prostaglandin F2a]
scaled lipid accumulation score [1]: ≤ -0.021

O=C(Cc1ccccc1)Nc1nc2ccc(Cl)cc2c2nc(-c3ccco3)nn12
scaled lipid accumulation score [2]: 0.596

CC(C)NC[C@@H](C(=O)N1CCN(c2ncnc3c2[C@H](C)C[C@H]3O)CC1)c1ccc(Cl)cc1 [listing 1 of 2 here]
scaled lipid accumulation score [2]: 0.881 (active)

CC(C)NC[C@@H](C(=O)N1CCN(c2ncnc3c2[C@H](C)C[C@H]3O)CC1)c1ccc(Cl)cc1 [listing 2 of 2 here]
scaled lipid accumulation score [3]: ≤ -0.016
scaled lipid accumulation score [4]: ≤ -0.016
scaled lipid accumulation score [5]: 0.083
scaled lipid accumulation score [6]: 0.174
scaled lipid accumulation score [2]: 0.257

CCCCCCCC/C=C\CCCCCCCC(=O)OCC(CO)OC(=O)CCCCCCC/C=C\CCCCCCCC (stereo not drawn) [1,2-Dioleoyl-glycerol (18:1)]
scaled lipid accumulation score [1]: 0.004

COc1cc(N2CCC(C(N)=O)CC2)ccc1Nc1nc(N)c(Cl)c(Nc2ccccc2S(=O)(=O)C(C)C)n1
scaled lipid accumulation score [3]: ≤ 0
scaled lipid accumulation score [4]: ≤ 0
scaled lipid accumulation score [5]: 0.025
scaled lipid accumulation score [2]: 0.537

O=C(O)CCCCCCC1C(=O)NC(=O)N1CCC(O)C1CCCCC1 (stereo not drawn)
scaled lipid accumulation score [1]: ≤ 0

COc1cc(OC)c(C(=O)CCCCN2CCC3(CC2)NC(=O)NC3=O)cc1NS(=O)(=O)c1ccc(C(F)(F)F)cc1.Cl
scaled lipid accumulation score [2]: 0.941 (active)

O=C(O)CN(CC(=O)O)Cc1cc2c(cc1O)Oc1cc(O)c(CN(CC(=O)O)CC(=O)O)cc1C21OC(=O)c2ccccc21 [Calcein]
scaled lipid accumulation score [2]: 0.169

COc1ccc2c(c1)c(CC(=O)Oc1ccc(-c3cc(=S)ss3)cc1)c(C)n2C(=O)c1ccc(Cl)cc1
scaled lipid accumulation score [1]: ≤ 0

COC(=O)[C@H](Cc1ccccc1)NC(=O)/C=C/c1ccc(O)cc1
scaled lipid accumulation score [1]: 0.011

C[C@H](NC(=O)CCc1nc2ccccc2c(=O)[nH]1)c1ccccc1
scaled lipid accumulation score [6]: ≤ -0.009
scaled lipid accumulation score [2]: ≤ 0

CCCCCC#CCC#CCC#CCCCCCCC(=O)O [8,11,14-Eicosatriynoic Acid]
scaled lipid accumulation score [1]: ≤ 0

CC(C)C[C@H](NC(=O)[C@@H](COC(C)(C)C)NC(=O)[C@H](Cc1ccc(O)cc1)NC(=O)[C@H](CO)NC(=O)[C@H](Cc1c[nH]c2ccccc12)NC(=O)[C@H](Cc1cnc[nH]1)NC(=O)[C@@H]1CCC(=O)N1)C(=O)N[C@@H](CCCNC(=N)N)C(=O)N1CCC[C@H]1C(=O)NNC(N)=O [Goserelin acetate]
scaled lipid accumulation score (library stock concentration: 1.6 mM): ≤ -0.006

CC(C)C[C@H](NC(=O)[C@@H](COC(C)(C)C)NC(=O)[C@H](Cc1ccc(O)cc1)NC(=O)[C@H](CO)NC(=O)[C@H](Cc1c[nH]c2ccccc12)NC(=O)[C@H](Cc1cnc[nH]1)NC(=O)[C@@H]1CCC(=O)N1)C(=O)N[C@@H](CCCNC(=N)N)C(=O)N1CCC[C@H]1C(=O)NNC(N)=O
scaled lipid accumulation score (library stock concentration: 9.6 mM): 0.046

CCCCCCCC(=O)OC[C@H](CO)OC(=O)CCCCCCC [1,2-Dioctanoyl-sn-glycerol]
scaled lipid accumulation score [1]: 0.009

CCCCCCCC(=O)OC[C@H](CO)OC(=O)CCCCCCC [1,2-Dioctanoyl-SN-glycerol]
scaled lipid accumulation score [1]: ≤ -0.021

Br.Br.CN(C)CCCc1cc(C(=O)Nc2ccc(-c3ccncc3)cc2)ccc1O
scaled lipid accumulation score [2]: 1.13 (active)

COc1ccc(NC(=O)c2ccc(-c3ccc(-c4noc(C)n4)cc3C)cc2)cc1OCCN(C)C
scaled lipid accumulation score [2]: 0.491

Cc1ccc(NC(=O)c2cccc(N(C)C)c2)cc1NC(=O)c1ccc(O)cc1
scaled lipid accumulation score [2]: ≤ -0.004

CC(C)CCCC(C)N (stereo not drawn) [Octodrine]
scaled lipid accumulation score (library stock concentration: 15.5 mM): 0.024

CCC(CC)CC1(C(=O)Nc2ccccc2SC(=O)C(C)C)CCCCC1
scaled lipid accumulation score [6]: ≤ 0
scaled lipid accumulation score [2]: ≤ 0

Cc1nc(-c2ccc(C(F)(F)F)cc2)sc1C(=O)NCc1ccc(OC(C)(C)C(=O)O)cc1
scaled lipid accumulation score [1]: ≤ 0

C(=C/CCN(C)C)(/c1c2cccc1)\c3c(cccc3)CC2.Cl [Amitriptyline hydrochloride]
scaled lipid accumulation score [2]: 1.11 (active)

CN(C)CCC=C1c2ccccc2CCc2ccccc21 [Annoyltin]
scaled lipid accumulation score [2]: 0.841

CN(C)CC/C=C1/c2ccccc2COc2ccc(CC(=O)O)cc21 [Olopatadine]
scaled lipid accumulation score (library stock concentration: 5.9 mM): ≤ -0.006

CN(C)CCC=C1c2ccccc2COc2ccccc21 [Doxepin]
scaled lipid accumulation score [2]: 0.731

CN(C)CCC=C1c2ccccc2CCc2ccccc21 [Amitriptyline hydrochloride]
scaled lipid accumulation score (library stock concentration: 6.4 mM): 0.347
scaled lipid accumulation score [2]: 0.6

CN(C)CCC=C1c2ccccc2CCc2ccccc21 [Amitriptyline HCl]
scaled lipid accumulation score [6]: 0.187

CN(C)CC/C=C1/c2ccccc2COc2ccc(CC(=O)O)cc21
scaled lipid accumulation score [2]: ≤ 0

CN(C)CCC=C1c2ccccc2COc2ccccc21 [Doxepin hydrochloride]
scaled lipid accumulation score: 0.633
scaled lipid accumulation score [2]: 0.495 and 0.707 and 0.72

CN(C)CCC1(c2ccc(Cl)cc2)Cc2ccccc2C(=O)O1 (stereo not drawn)
scaled lipid accumulation score [2]: 0.575

CN(C)CCC=C1c2ccccc2CCc2ccccc21.Cl [Amitriptyline HCl]
scaled lipid accumulation score [2]: 0.863 (active)

CN(C)CC/C=C1/c2ccccc2COc2ccc(CC(=O)O)cc21 [Olopatadine HCl]
scaled lipid accumulation score [6]: ≤ 0
scaled lipid accumulation score [2]: ≤ 0

CN(C)CC/C=C1/c2ccccc2COc2ccccc21.Cl [Doxepin hydrochloride]
scaled lipid accumulation score [7]: 1.34 (active)

CN(C)CCC=C1c2ccccc2CCc2ccccc21 [Amitryptiline hydrochloride]
scaled lipid accumulation score: 0.821

C[C@H]1[C@H](OC(=O)CCC(=O)O)O[C@@H]2O[C@@]3(C)CC[C@H]4[C@H](C)CC[C@@H]1[C@@]24OO3 [Artesunate]
scaled lipid accumulation score [6]: 0.009
scaled lipid accumulation score (library stock concentration: 5.2 mM): ≤ 0
scaled lipid accumulation score [2]: ≤ 0

C[C@H]1[C@H](OC(=O)CCC(=O)O)O[C@@H]2O[C@@]3(C)CC[C@H]4[C@H](C)CC[C@@H]1[C@@]24OO3
scaled lipid accumulation score [2]: ≤ 0

C/C=C/C/C=C/CCC(=O)[C@H]1O[C@H]1C(N)=O [Cerulenin]
scaled lipid accumulation score [1]: ≤ 0
scaled lipid accumulation score (library stock concentration: 22.4 mM): 0.518

CCCCCC(O)C=CC1C=CC(=O)C1CCCCCCC(=O)O (stereo not drawn) [8-iso Prostaglandin A1]
scaled lipid accumulation score [1]: ≤ 0

CCCCCC(O)C=CC1C=CC(=O)C1CCCCCCC(=O)O (stereo not drawn) [15-epi Prostaglandin A1]
scaled lipid accumulation score [1]: ≤ 0

N[C@@H](Cc1c[nH]cn1)C(=O)O [L-Histidine hydrochloride]
scaled lipid accumulation score [2]: ≤ -0.07

COC1=CC(=O)C=C(OC)C1=O [2,6-dimethoxyquinone]
scaled lipid accumulation score [2]: 0.299

CC(C)NCC(O)c1ccc(O)c(O)c1 (single isomer, unassigned; (-)) [(-)-Isoproterenol hydrochloride]
scaled lipid accumulation score: ≤ 0
scaled lipid accumulation score [2]: ≤ -0.055

CC[C@H]1C(=O)OC[C@@H]1Cc1cncn1C [Isopilocarpine nitrate]
scaled lipid accumulation score [2]: ≤ 0

COc1cccc(OC)c1OCCNCC1CSc2ccccc2O1 (stereo not drawn) [Benoxathian hydrochloride]
scaled lipid accumulation score [2]: 0.629

CCCn1ncc(-c2ccnc(NC3CC(C)(C)NC(C)(C)C3)n2)c1C
scaled lipid accumulation score [2]: 0.86 (active)

CC1(C)CC(Nc2nccc(-c3cnn(-c4ccccc4)c3)n2)CC(C)(C)N1
scaled lipid accumulation score [2]: 0.799 (active)

C[C@@H]1O[C@@H](O[C@H]2[C@H](Oc3cc(O)c(C(=O)CCc4ccc(O)cc4)c(O)c3)O[C@H](CO)[C@@H](O)[C@@H]2O)[C@H](O)[C@H](O)[C@H]1O [Naringin Dihydrochalcone]
scaled lipid accumulation score [6]: ≤ 0
scaled lipid accumulation score [2]: 0.078

O=C(O)CCC/C=C\C[C@@H]1CO[C@H](C(F)(F)F)O[C@@H]1c1ccccc1O
scaled lipid accumulation score [2]: ≤ 0

CCCCCCCC/C=C\CCCCCCCC(=O)OC[C@H](CO)OC(=O)CCCCCCC/C=C\CCCCCCCC [1,2-Dioleoyl-sn-glycerol]
scaled lipid accumulation score [1]: ≤ 0

CCN(CC)CCCC(C)Nc1c2ccc(Cl)cc2nc2ccc(OC)cc12 (stereo not drawn) [Quinacrine hydrochloride]
scaled lipid accumulation score [2]: 0.586

CCN(CC)CCCC(C)Nc1c2ccc(Cl)cc2nc2ccc(OC)cc12 (stereo not drawn) [Quinacrine 2HCl dihydrate]
scaled lipid accumulation score (library stock concentration: 5 mM): 0.876 (active)

CCN(CC)CCCC(C)Nc1c2ccc(Cl)cc2nc2ccc(OC)cc12 (stereo not drawn) [Quinacrine dihydrochloride]
scaled lipid accumulation score [2]: 0.536

CCN(CC)CCCC(C)Nc1c2ccc(Cl)cc2nc2ccc(OC)cc12 (stereo not drawn) [Quinacrine 2HCl]
scaled lipid accumulation score [6]: 0.307
scaled lipid accumulation score [2]: 0.325

CCN(CC)CCCC(C)Nc1c2ccc(Cl)cc2nc2ccc(OC)cc12 (stereo not drawn) [Quinacrine dihydrochloride dihydrate]
scaled lipid accumulation score: 0.288

CCN(CC)CCCC(C)Nc1nc(C)cc(Nc2ccc3nc(C)cc(N)c3c2)n1 (stereo not drawn)
scaled lipid accumulation score [6]: ≤ -0.009
scaled lipid accumulation score [2]: 0.217 and 0.086

c1ccc(-c2[nH]ncc2-c2ccnc3ccccc23)nc1
scaled lipid accumulation score [1]: ≤ 0
scaled lipid accumulation score [2]: ≤ -0.001

CC1=C(/C=C/C(C)=C/C=C/C(C)=C/CO)C(C)(C)CCC1 [Retinol]
scaled lipid accumulation score (library stock concentration: 7 mM): ≤ 0
scaled lipid accumulation score [2]: ≤ 0

NC(=O)c1cc[n+](CC2=C(C(=O)[O-])N3C(=O)[C@@H](NC(=O)Cc4cccs4)[C@H]3SC2)cc1 [Cefalonium]
scaled lipid accumulation score: ≤ 0

O=NN(CCCl)C(=O)NC1CCCCC1 [Lomustine]
scaled lipid accumulation score [6]: 0.044
scaled lipid accumulation score (library stock concentration: 8.6 mM): 0.014
scaled lipid accumulation score [2]: ≤ 0

CN1[C@@H]2CC[C@H]1C[C@@H](OC(=O)C(O)c1ccccc1)C2 (mixture of isomers) [DL-Homatropine hydrobromide]
scaled lipid accumulation score [2]: 0.242

CN1CCC(OC(c2ccccc2)c2ccccc2)CC1 [Diphenylpyraline hydrochloride]
scaled lipid accumulation score: 0.332
scaled lipid accumulation score [7]: 0.256
scaled lipid accumulation score [2]: 0.235

CN1C2CCC1CC(OC(c1ccccc1)c1ccccc1)C2.CS(=O)(=O)O (stereo not drawn) [Benztropine mesylate]
scaled lipid accumulation score [2]: 1.05 (active)

CN1[C@@H]2CC[C@H]1C[C@@H](OC(=O)C(O)c1ccccc1)C2 (mixture of isomers) [Homatropine hydrobromide (R,S)]
scaled lipid accumulation score: 0.043

CN1[C@@H]2CC[C@H]1C[C@@H](OC(c1ccccc1)c1ccccc1)C2 [Benztropine]
scaled lipid accumulation score (library stock concentration: 4.9 mM): 0.193
scaled lipid accumulation score [2]: 0.38

CN1[C@@H]2CC[C@H]1C[C@@H](OC(c1ccccc1)c1ccccc1)C2 [Benztropine mesylate]
scaled lipid accumulation score [6]: 0.003

CN1[C@@H]2CC[C@H]1C[C@@H](OC(c1ccccc1)c1ccccc1)C2 [Cogentin Mesylate]
scaled lipid accumulation score [2]: 0.598

C1[C@@H](N(C)[C@@H]2C1)C[C@@H](OC(c3ccccc3)c4ccccc4)C2.CS(O)(=O)=O (stereo partly drawn) [Benztropine mesylate]
scaled lipid accumulation score [2]: 0.873 (active)

CN1C2CCC1CC(OC(=O)C(O)c1ccccc1)C2 (stereo not drawn) [Homatropine Bromide]
scaled lipid accumulation score [6]: ≤ 0
scaled lipid accumulation score [2]: ≤ -0.001

CN1C2CCC1CC(OC(=O)C(O)c1ccccc1)C2 (stereo not drawn) [Homatropine bromide]
scaled lipid accumulation score [2]: ≤ 0
